These molecules were tested on HCC1569 (assay: H1.0 immunofluorescence intensity relative to DMSO (% of DMSO); higher = stronger H1.0 induction, active = 140 or more). Settings: concentration: 10 µM; 24 h.
How it was run: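 Cells were seeded at 800 per well in 384-well plates with RPMI containing 10% FBS; both HCC1569 and TDF lines were used. Compounds were added at 10 µM for 24 h at 37 °C, in triplicate, before fixation in 3.7% formaldehyde and staining with a rabbit anti-H1.0 antibody, an AlexaFluor 647 secondary and DAPI. H1.0 nuclear intensity or cell number is reported as percent of the plate control using the median of replicates, and HCC1569 values were smoothed for positional effects.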
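Note: TDF is a line of transformed human dermal fibroblasts of mesenchymal origin.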

H1.0 immunofluorescence intensity, inactive:
N[C@@H](Cc1c[nH]c2ccc(O)cc12)C(=O)O [5-Hydroxy-L-tryptophan] 116
O=C(C=Cc1ccc(O)c(O)c1)c1ccc(O)cc1O [Butein] 133
COc1cc(C=C(C#N)C(=O)c2ccc(O)c(O)c2)cc(I)c1O [I-OMe-Tyrphostin AG 538] 106
C=Cc1c(C)c2cc3[nH]c(cc4nc(cc5nc(cc1[nH]2)C(C)=C5CCC(=O)O)C(CCC(=O)O)=C4C)c(C)c3C=C [Protoporphyrin IX disodium] 100
Cc1ccc(C(=CCN2CCCC2)c2ccccn2)cc1.Cl [Triprolidine hydrochloride] 90
N#CC(=Cc1ccc(O)c(O)c1)C(=O)NCCCNC(=O)C(C#N)=Cc1ccc(O)c(O)c1 [Tyrphostin AG 537] 99.6
CCCCCCCCC(O)C=CC=CC=CC(O)CCCC(=O)O (stereo not given) [Leukotriene B3] 104
CC1C(=O)CCC2C1(C)CCC1C2(C)CCC2(C)C3CC(C)(C)CCC3(C)CCC12C (stereo not given) [Friedelin] 87.8
CCOC(=O)[C@H](CCc1ccccc1)N[C@@H](C)C(=O)N1C(=O)N(C)C[C@H]1C(=O)O.Cl 92.3
Brc1c(Br)c(Br)c2[nH]cnc2c1Br [4,5,6,7-tetrabromo-1H-benzimidazole] 103

Source: the supplement of paper PMC7156485
